Here are results for 40 sequences from the OligoGym collection.
Note: reference of the scale not given here.

The target in the first assay is ERCC8. As to the kind of experiment: pooled miR-30 sensor sort-seq; sequence = guide strand. The conditions noted are these: shRNA.
Sequence TTTAATTGTGATTTTGTTGTAG returned a sensor-assay potency score (higher = more potent) of 0.555. Same read-out and setting: with TCACACCATCTGAACCACCTGA the figure was 0.0366; with TTTGACTGAAATACACAGCAGT, 0.0965. Still for that read-out and setting: under TTCTTTCAACATCTCTGTCTTT stands -0.331; under TATTTCTTGTCTGTGACCCTGT, 1.1; under TTGACTAAATAAACTATACAGA, -1.03. On the same count and under the same terms, under TAATCAAACATCCTGATGCTCT stands -0.532; under TTTCTTGTCTGTGACCCTGTAG, -0.264.

Consider TATAGTTCATAAAATCTGCTGA, for which the sensor-assay potency score (higher = more potent) worked out at 0.347. The sequence TAACTTTCCCATTATGAGCAGT showed a sensor-assay potency score (higher = more potent) of -0.724. The same measure, in the same setting: under TCTGTCTTTATTTAATTCCAGT stands -1.2. On the same count and under the same terms, under TAAACTATACAGAAGTCTGTTT stands -0.703.

The target of the next assay is ERG. The description is as above. The conditions noted are these: shRNA.
Sequence TTCTTTGGCACTTTGTCCTTAA showed a sensor-assay potency score (higher = more potent) of -0.383.

In turn, TTGAGACAGCCAATCCTGCTGA had a sensor-assay potency score (higher = more potent) of 0.276. In the case of TCTTGTCATAGTAGTAACGGAG, the sensor-assay potency score (higher = more potent) was -1.01. Still for that read-out and setting: under TAGCATGCATTAACCGTGGAGA stands -0.638. Same read-out and setting: with TTTCTAGCATGCATTAACCGTG the figure was -0.322; with TAAATCTGTGTTTCTAGCATGC, 0.0224.

In the case of TTACATTCCATTTTGATGGTGA, the sensor-assay potency score (higher = more potent) came out at 0.928. Same read-out and setting: with TGGAAGTCGAACTTGTAGGCGT the figure was 0.335.

Sequence TTTCTTTGGCACTTTGTCCTTA came in with a sensor-assay potency score (higher = more potent) of 0.442.

TAAAATGGCATTATAAACGGTA showed a sensor-assay potency score (higher = more potent) of -0.0295. The sequence TAACAAGATGTTGACGTCTGGA yielded a sensor-assay potency score (higher = more potent) of 0.51. The same measure, in the same setting: under TAAGACTTCAGTAACTCCCTCC stands 0.34. The same measure, in the same setting: with TATTCGTGACATTTTTAGCATC the figure was -1.17; with TTCTAGCATGCATTAACCGTGG, -0.659; with TTATCGTAGTTCATGTTGGGTT, -0.512. The same measure, in the same setting: with TATTGCTTTAGTTTCATCCCAG the figure was -0.25; with TACATTTCTTAAGACCACTTTC, -0.508. The sequence TGCTTCTACATACACTGTCTTT returned a sensor-assay potency score (higher = more potent) of -1.13. The same measure, in the same setting: with TAAGACTTCATGCTTCTACATA the figure was -1.33; with TTCTGTAGTAAGACTTCAGTAA, 0.212; with TTCTCCTCCATGTAGCTGCCGT, -0.46. The same measure, in the same setting: under TCATCTTGGAAGTCTGTCCATA stands -0.884. Still for that read-out and setting: with TTTTGATTCATGTTCTCCGATA the figure was -0.485. Take TTCTTGTCATAGTAGTAACGGA: the sensor-assay potency score (higher = more potent) is -1.05.

Another assay deals with ERICH1. Described as above. The conditions noted are these: shRNA.
For TTCATTGCTGCTGTCCTCGGGC, the sensor-assay potency score (higher = more potent) is 0.0342.

TTATGCTTCCTAATTCTTCTTC had a sensor-assay potency score (higher = more potent) of 0.311. The same measure, in the same setting: with TTTTTTGTTAAAGAGGAGCTGT the figure was 0.195; with TTAACTTAACAGAATGTCCATT, -0.597.
